Screening results (PubChem BioAssay)
Sampled rows, rich in hits. Any-hit rate of the full collection: about 2.3%.
CHRM1 antagonist: blocks human M1 muscarinic receptor. P11229. CHO-K1 hM1, Fluo-8 calcium fluorescence, ACh EC80 antagonist. inhibition, % at 3 µM. hit rate 1.3% among 360,000. AID 588852;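 active = percent inhibition above its own plate's cutoff, namely the mean of that plate's compound wells plus 3 SD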;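 note: peak over basal fluorescence ratio during 140 s after agonist addition; 0% = ACh EC80 plus DMSO and 100% = DMSO alone without agonist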
Target sequence (P11229 whole entry, looked up): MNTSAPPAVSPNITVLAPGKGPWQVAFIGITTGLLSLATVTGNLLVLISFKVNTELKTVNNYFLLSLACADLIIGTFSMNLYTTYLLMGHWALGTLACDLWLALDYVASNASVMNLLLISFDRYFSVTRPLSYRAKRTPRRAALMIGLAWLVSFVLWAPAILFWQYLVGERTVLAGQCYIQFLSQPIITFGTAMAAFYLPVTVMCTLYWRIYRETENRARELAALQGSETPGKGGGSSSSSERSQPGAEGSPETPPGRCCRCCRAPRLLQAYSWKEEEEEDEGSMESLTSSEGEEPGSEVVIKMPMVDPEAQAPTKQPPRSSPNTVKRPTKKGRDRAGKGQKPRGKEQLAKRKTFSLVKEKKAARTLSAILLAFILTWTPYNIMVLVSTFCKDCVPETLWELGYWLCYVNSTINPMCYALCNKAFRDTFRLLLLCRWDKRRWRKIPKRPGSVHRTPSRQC
M1 ag parental: M1 agonist counterscreen hit in parental CHO-K1 cells; Fluo-8 calcium fluorescence; scaled to maximal ATP response, vehicle zero; activation, % at 3 µM; hit rate 0.48% among 360,000; AID 602248; in the data active = activation above about 15%;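 note: untransfected CHO-K1 host cells lacking M1 receptor as counterscreen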
CHRM1 agonist: human M1 muscarinic receptor agonism; AID 588814; CHO-K1 hM1, Fluo-8 calcium fluorescence, agonist mode; 0% DMSO, 100% acetylcholine EC100; activation, % at 3 µM; hit rate 0.33% among 360,000;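 active = activation above the run's mean compound activation plus 3 SD, cut at about 16% in these data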;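 note: peak over basal fluorescence ratio within a 140 s kinetic read after compound addition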
CHO-K1 Ca antag: M1 antagonist counterscreen hit in parental CHO-K1 cells. hit rate 0.6% among 360,000. AID 602250. ATP-induced calcium, Fluo-8 fluorescence. inhibition, % at 3 µM;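 active = inhibition above a per-plate cutoff, the plate's mean sample inhibition plus 3 SD, cut at about 24% in these data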;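 note: 0% = DMSO plus EC80 ATP and 100% = DMSO alone without ATP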
M1 PAM parental: counter-screen for M1 PAMs: effect in parental CHO-K1 cells | ATP EC20, Fluo-8 calcium fluorescence; 0% at ATP EC20, 100% at ATP max | activation, % at 3 µM | hit rate 0.02% among 360,000 | AID 602247;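 active = activation above the run cutoff, the mean activation of all test compounds plus 3 SD, cut at about 40% in these data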;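 note: peak over basal fluorescence ratio in a 140 s read after ATP addition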
CHRM1 PAM: positive allosteric modulators of human M1 muscarinic receptor. P11229. CHO-K1 hM1, Fluo-8 calcium fluorescence, ACh EC20; 0% = ACh EC20, 100% = maximal ACh. activation, % at 3 µM. hit rate 0.088% among 360,000. AID 588819; in the data active = activation above about 19%, passing the limit was not always enough
An asterisk follows results filed as active.

SMILES	CHRM1 antagonist	M1 ag parental	CHRM1 agonist	CHO-K1 Ca antag	M1 PAM parental	CHRM1 PAM
O=C1NC(=O)C(c2ccccc2)(c2ccccn2)N1 (stereo unspecified)	-3.7	1.5	-4.8	-7.0	15.2	8.2
COc1ccc(NC(=O)CON=CC(=O)Nc2ccc(C)cc2)c(OC)c1	-0.6	-0.2	-5.4	0.0	15.7	1.7
CCOc1ccc(NS(=O)(=O)c2ccc(C(=O)NCC(c3cccs3)N3CCOCC3)cc2)cc1 (stereo unspecified)	18.4	24.7*	28.7*	-0.7	0.1	-2.7
Cc1nc2scc(C)n2c(=O)c1S(=O)(=O)NCCc1ccc(Cl)cc1	-5.4	-0.3	-4.2	12.8	-4.0	1.6
CN(C)S(=O)(=O)c1ccc(-c2csc(N/N=C/c3ccco3)n2)cc1	50.7*	14.8	6.2	13.2	-20.9	-16.1
Oc1c(C(c2ccccc2)N2CCCCC2)ccc2ccccc12 (stereo unspecified)	-14.4	0.6	-0.8	-7.0	6.3	9.8
CCC(O)(CCN1CCCCC1)c1ccccc1 (stereo unspecified)	76.4*	0.2	-5.3	-0.6	1.2	-22.1
CC(C)n1nnnc1SCC(=O)N1N=C(c2cccs2)CC1c1cccs1 (stereo unspecified)	7.0	0.8	-4.7	-16.6	15.1	2.9
CCCCC(CC)C1OCC(C[N+]2(C)CCOCC2)O1 (stereo unspecified)	42.5*	-0.2	-9.5	-9.3	14.2	-21.1
O=C(NCc1ccccc1)C(c1ccc(F)cc1)N(Cc1cccs1)C(=O)c1cnccn1 (stereo unspecified)	10.9	5.0	2.5	-1.4	23.4	-6.1
O=C(Nc1cccc(Cl)c1)Nc1ccc(Br)cc1F	32.6*	3.8	-0.7	14.9	-9.5	-18.3
Cc1ccc(-c2nc(SCC(=O)N(C)c3c(N)n(Cc4ccccc4)c(=O)[nH]c3=O)n[nH]2)cc1	-6.2	-0.3	-2.1	8.7	-21.8	-1.1
CN(C(=O)COC(=O)C1CCN(S(=O)(=O)c2ccc3c(c2)OCCO3)CC1)C1CCS(=O)(=O)C1 (stereo unspecified)	-1.8	0.5	-7.9	-8.0	-3.1	0.2
Cc1cc(C)c2nc(N3CCC(C(=O)NCCCN4CC(C)CC(C)C4)CC3)sc2c1 (stereo unspecified)	81.7*	2.4	-9.7	-10.1	27.4	-27.1
CN1C(=O)c2cccc3c(Cl)ccc(c23)C1=O	-4.1	-0.1	-3.9	-19.8	17.7	-2.2
O=C1/C(=C/c2cccnc2)Sc2ccccc21	-4.1	0.6	9.1	-8.4	21.0	24.6*
O=C(C[C@H]1C/C=C\CC[C@H](Cc2ccc(F)cc2)C(=O)O[C@@H](c2ccccc2)CNC1=O)N[C@H](CO)Cc1ccccc1	9.2	6.1	36.0*	-16.8	19.2	3.2
Cc1ccc(-n2c3nc(=O)[nH]c(=O)c-3cc3cc([N+](=O)[O-])ccc32)cc1C	30.1*	0.2	-9.8	-1.0	11.3	-28.0
CCCCN1C(=O)/C(=C/C=C2/CC(C)(C)CN2C)SC1=S	36.0*	37.5*	30.9*	27.9*	1.6	-18.1
CCN1C(=O)/C(=C/C=C2/SCCN2C)SC1=S	-4.0	2.5	8.3	11.9	1.9	5.9
CCOc1ccc(/C=N/Nc2ccc(C(F)(F)F)cc2[N+](=O)[O-])cc1O	1.4	17.7*	-6.1	10.1	-11.2	-1.1
O=C(CN1CCCCC1)Nc1nnc(-c2ccc([N+](=O)[O-])cc2)s1	12.7	0.0	-3.1	28.6*	-5.5	-7.2
CCOC(=O)CSc1ccc2nnc(-c3ccccc3)n2n1	-4.2	1.3	-3.3	25.9*	-10.7	4.2
N#CC(=C1C=CC(=NO)C(Cl)=C1)c1ccccc1	17.0	1.4	-5.7	-1.6	7.3	-12.9
O=C(/C=C\Nc1ccc(Br)cc1)c1cccnc1	-1.2	1.4	-5.8	-8.9	19.1	4.6
Nc1nc2ccccc2n1S(=O)(=O)c1ccc(Cl)cc1	78.7*	0.1	-11.4	3.0	-4.1	-33.7
COc1cccc(/C=C2\SC(=S)N(CCCC(=O)N3CCCCC3CCO)C2=O)c1 (stereo unspecified)	15.5	15.3*	-6.1	-0.6	9.5	-16.6
O=C(NCc1ccccc1)c1cc(C2COCCN2C(=O)c2ccc(Cl)cc2)on1 (stereo unspecified)	-18.0	1.1	-3.0	-2.9	0.1	5.5
CN(C)c1ccc(-c2csc(C(C)(O)c3ccc(F)c(F)c3)n2)cc1 (stereo unspecified)	24.8*	0.5	-4.8	8.9	-7.2	-12.9
O=C(Nc1ccccc1Cl)c1ccc2nc(N3CCOCC3)sc2c1	-3.6	3.8	0.9	2.2	23.0	-3.4
